HT1080-NT tox = kills 2HG-producing HT-1080-NT fibrosarcoma cells; hit rate 1.6% among 360,000; AID 686970; Potency, µM (highest dose often 46.1 µM), without a hit: at the highest dose activity, negative = less viability, actives largely listed as cytotoxic; HT-1080-NT fibrosarcoma viability, CellTiter-Glo ATP luminescence, 48 h;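 also: NT is the 2HG producing partner of a matched IDH1 knockdown line; potency is read from the fitted curve at half-maximal effect; 0% = DMSO-treated cells and -100% = media-only wells without cells; nearly all actives have a fitted effect of over 55% in size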
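750 cells/well, RPMI + 5% FBS; 2 h settle, compound pin-transfer, 48 h at 37 degrees C. CellTiter-Glo 10 min RT, luminescence. Normalized to DMSO and media-only wells.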
DT40 TDP1 no CPT = qHTS for Inhibitors of human tyrosyl-DNA phosphodiesterase 1 (TDP1): qHTS in cells in absence of CPT; DT40 Tdp1-/- hTDP1 cells, no CPT, ATP luminescence, 48 h; Potency, µM (highest dose often 46.2 µM), without a hit: top-dose activity change, negative = growth inhibition, usual class: inhibitors; hit rate 15% among 420,000; also: potency is read from the fitted curve at half-maximal effect; nearly all actives have a fitted effect of over 55% in size
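A cellular qHTS used chicken DT40 cells lacking endogenous Tdp1 but carrying stably transfected human TDP1. Compounds were applied without camptothecin, and cell growth kinetics were judged by ATP-dependent luminescence after ≥48 hr.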
DT40 TDP1 CPT = growth inhibition of DT40 Tdp1-/-;hTDP1 cells with camptothecin (screen for TDP1 inhibitors) | chicken DT40 Tdp1-/-;hTDP1 cells + 20 nM CPT, ATP luminescence, 48 h | Potency, µM (series often up to 46.2 µM), for inactives: at the highest dose activity change, negative = growth inhibition, usual class: inhibitors | hit rate 12% among 420,000 | AID 686979; also: potency is read from the fitted curve at half-maximal effect; nearly all actives have a fitted effect of over 55% in size
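Chicken DT40 Tdp1-/- cells complemented with human TDP1, 400 cells/well, exposed to compounds plus 20 nM camptothecin for at least 48 h at 37 C; viability read as ATP content by CellTiter-Glo luminescence.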
IL1B secr inh = inflammasome signaling inhibition, IL-1 beta readout; hit rate 4.7% among 360,000; THP-1 LPS/ATP IL-1B secretion, AlphaLISA, 16 h; active compounds read low; activity change, % at 57.5 µM; in the data active = activity change below about -50%; inconclusive = mostly about -30% to -49%
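Secreted IL-1B measured by AlphaLISA bead assay after 16 h compound exposure of THP-1 cells; compounds (final up to 57.5 uM) added 1 h before LPS (250 ng/mL) and ATP (1.25 mM) stimulation; lower signal means less secretion.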
HT1080 IDH1KD tx = HT-1080 IDH1 knockdown cell toxicity (counter line); HT-1080 IDH1 knockdown viability, ATP luminescence, 48 h; Potency, µM (highest dose often 46.1 µM), without a hit: at the highest dose activity, negative = toxicity, most hits filed as cytotoxic; hit rate 2% among 360,000; AID 686971;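 also: potency is read from the fitted curve at half-maximal effect; 0% = DMSO wells and -100% = cell-free medium wells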
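In this qHTS, HT-1080 cells depleted of IDH1 are exposed for 48 h at 37 °C to compound titrations. Toxicity is scored from CellTiter-Glo luminescence, with DMSO as full viability and medium alone as none.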
An asterisk follows results filed as active. Compounds with a hit are over-represented: about 19% of the library has one in this group of screens. Unless noted, calls follow the shape of the dose curve; as a rule, active = well fitted curve in the direction sought with a large enough effect; inconclusive = small, poorly fitted or top-dose-only effect, or another doubt; inactive = no such curve, though single readings can be large; an effect the other way counts as inactive or inconclusive. Unless noted, % is scaled to controls: 0 for no effect and ±100 for the full control effect.

For Cc1ccccc1N1CC(=O)N(c2ccccc2C)CC1=O the results were HT1080-NT tox 7.8%, DT40 TDP1 no CPT -14.0%, DT40 TDP1 CPT -5.0%, IL1B secr inh 24.1 and HT1080 IDH1KD tx 2.7%.
For CCCC[C@@H]1CNC(=O)C(=O)N1CCc1cc(C(F)(F)F)cc(C(F)(F)F)c1 the results were HT1080-NT tox 3.7%, DT40 TDP1 no CPT inconclusive, DT40 TDP1 CPT -29.0%, IL1B secr inh -5.0 and HT1080 IDH1KD tx 0.5%.
Screening COC(C/C=C/[C@H](O)[C@@H](C)OCc1ccccc1)OC returned HT1080-NT tox 3.1%, DT40 TDP1 no CPT -6.4%, DT40 TDP1 CPT -2.5%, IL1B secr inh 1.7 and HT1080 IDH1KD tx 7.3%.
Screening CCc1cc2c(=O)c(-c3cnn(-c4ccccc4)c3)c(C)oc2cc1OCC(=O)Nc1cccc(C)c1 returned HT1080-NT tox 0.2%, DT40 TDP1 no CPT 5.17µM*, DT40 TDP1 CPT 3.26µM*, IL1B secr inh -0.9 and HT1080 IDH1KD tx 18.0%.
Screening CC1CN(C(=O)CSc2nnc(NC(=O)NC(C)(C)C)s2)CC(C)O1 (centres undefined) returned HT1080-NT tox 5.9%, DT40 TDP1 no CPT inconclusive, DT40 TDP1 CPT -27.7%, IL1B secr inh 19.3 and HT1080 IDH1KD tx 6.2%.
For CC1(C(=O)O)CCC(C(=O)Nc2ccc(OC(F)(F)Cl)cc2)C1(C)C (centres undefined) the results were HT1080-NT tox 0.4%, DT40 TDP1 no CPT 7.6%, DT40 TDP1 CPT -23.9%, IL1B secr inh 17.0 and HT1080 IDH1KD tx 0.0%.
`O=C(CN1CCN(C/C=C/c2ccccc2)CC1)Nc1cc([N+](=O)[O-])ccc1Cl` gave HT1080-NT tox -8.6%, DT40 TDP1 no CPT 25.9µM*, DT40 TDP1 CPT inconclusive, IL1B secr inh 6.0 and HT1080 IDH1KD tx -2.5%.
For Cc1nn(-c2ccccc2)c(OC(=O)C(C)(C)C)c1Sc1ccccc1 the results were DT40 TDP1 no CPT -20.1% and DT40 TDP1 CPT -22.3%.
`Cc1ccc(NC(=O)CSc2nccn2Cc2ccc3c(c2)OCO3)c(C)c1` gave DT40 TDP1 no CPT -1.5% and DT40 TDP1 CPT -14.2%.
Screening CCCCc1ccc(NC(=O)C2CCCC2)cc1 returned HT1080-NT tox 5.9%, DT40 TDP1 no CPT inconclusive, DT40 TDP1 CPT inconclusive, IL1B secr inh -67.4* and HT1080 IDH1KD tx -5.1%.
For O=C(CN1CCN(c2ccc(Cl)cc2[N+](=O)[O-])CC1)N1CCOCC1 the results were HT1080-NT tox 12.5%, DT40 TDP1 no CPT -15.7%, DT40 TDP1 CPT 8.9% and HT1080 IDH1KD tx 4.7%.
`CN(C(=O)c1cccc(NC(=O)Cc2ccc([N+](=O)[O-])cc2)c1)C1CCCC1` gave HT1080-NT tox -12.4%, DT40 TDP1 no CPT 25.9µM*, DT40 TDP1 CPT 23.1µM*, IL1B secr inh -23.7 and HT1080 IDH1KD tx -25.8%.
For Cc1nc(C)n(CC(=O)NCC2Cc3cc(-c4ccsc4)cc(Cl)c3O2)n1 (centres undefined) the results were DT40 TDP1 no CPT inconclusive and DT40 TDP1 CPT 0.5%.
CCCn1c(N)c(N(CCOC)C(=O)CSCC(=O)Nc2ccc(OC)cc2)c(=O)[nH]c1=O was read as HT1080-NT tox 11.1%, DT40 TDP1 no CPT -0.3%, DT40 TDP1 CPT -18.8%, IL1B secr inh 13.3 and HT1080 IDH1KD tx 21.6%.
Screening CC(C)c1ccc(Nc2ccc(C(=O)O)cc2[N+](=O)[O-])cc1 returned HT1080-NT tox 8.0%, DT40 TDP1 no CPT -3.5%, DT40 TDP1 CPT 0.1%, IL1B secr inh 31.9 and HT1080 IDH1KD tx 5.0%.
Screening Cc1ccc(C(O)c2ncc(-c3ccc4ccccc4c3)[nH]2)c(C)c1 (centres undefined) returned HT1080-NT tox -13.5%, DT40 TDP1 no CPT -27.7%, DT40 TDP1 CPT inconclusive, IL1B secr inh -1.5 and HT1080 IDH1KD tx -20.8%.
For CCOC(=O)/C(=C\c1cccnc1)C(=O)c1cc(C(C)=O)c(Nc2ccccc2)s1 the results were HT1080-NT tox 5.8µM*, DT40 TDP1 no CPT 1.84µM*, DT40 TDP1 CPT 2.06µM*, IL1B secr inh -103.5* and HT1080 IDH1KD tx 4.11µM*.
COc1ccccc1C1CC(=O)NC(C)=C1C(=O)OC1CCCCCC1 (centres undefined) was read as DT40 TDP1 no CPT 13µM* and DT40 TDP1 CPT 20.6µM*.
For O=C(CSc1nc2ccccc2n1Cc1cccc(C(F)(F)F)c1)NCc1ccccc1 the results were DT40 TDP1 no CPT inconclusive and DT40 TDP1 CPT 18.4µM*.
Screening COc1ccc(CCC(=O)NCc2nc3cccnc3n2Cc2ccccc2)cc1 returned DT40 TDP1 no CPT 16.4µM* and DT40 TDP1 CPT inconclusive.
Screening COCCCNC(=O)c1cc2c(=O)n(C)c3ccccc3c2n1C returned HT1080-NT tox -17.0%, DT40 TDP1 no CPT inconclusive, DT40 TDP1 CPT 18.4µM*, IL1B secr inh -4.3 and HT1080 IDH1KD tx -26.7%.
Screening Cn1cncc1C#Cc1ccc(N2C(c3ccsc3)=Cc3ccc(F)cc3C2c2c[nH]c3ccccc23)cc1 (centres undefined) returned HT1080-NT tox inconclusive, DT40 TDP1 no CPT inconclusive, DT40 TDP1 CPT inconclusive, IL1B secr inh 3.8 and HT1080 IDH1KD tx inconclusive.
For Cc1c(C(=O)NC2CCCc3ccccc32)oc2ccc(S(=O)(=O)N3CCOCC3)cc12 (centres undefined) the results were HT1080-NT tox -7.5%, DT40 TDP1 no CPT inconclusive, DT40 TDP1 CPT inconclusive, IL1B secr inh 33.5 and HT1080 IDH1KD tx -11.4%.
Screening CCn1cc(S(=O)(=O)c2ccccc2)c(=O)c2cc(F)c(F)cc21 returned DT40 TDP1 no CPT inconclusive and DT40 TDP1 CPT -3.9%.
For COC(=O)c1ccc(C(=O)NC2CCCc3c2cnn3-c2ccccc2F)nc1 (centres undefined) the results were HT1080-NT tox inconclusive, DT40 TDP1 no CPT 2.91µM*, DT40 TDP1 CPT 5.17µM*, IL1B secr inh 74.6 and HT1080 IDH1KD tx inconclusive.
`COc1ccc(CCn2c(C(C)C)nc3oc4ccccc4c(=O)c3c2=O)cc1` gave HT1080-NT tox -8.3%, DT40 TDP1 no CPT 29.1µM*, DT40 TDP1 CPT inconclusive, IL1B secr inh -8.4 and HT1080 IDH1KD tx -0.6%.
Screening CC(NC(=O)c1ccco1)c1nc(-c2ccc(Cl)cc2)no1 (centres undefined) returned HT1080-NT tox -3.4%, DT40 TDP1 no CPT 20.6µM*, DT40 TDP1 CPT inconclusive, IL1B secr inh -6.6 and HT1080 IDH1KD tx -23.5%.
COc1ccc(NC(=O)CN(C)CC(=O)c2[nH]c(C)c(C(C)=O)c2C)cc1 was read as HT1080-NT tox 6.8%, DT40 TDP1 no CPT inconclusive, DT40 TDP1 CPT inconclusive, IL1B secr inh 10.7 and HT1080 IDH1KD tx -12.1%.
Screening CC1OC(n2cc(F)c(=O)[nH]c2=O)C(O)C1O (centres undefined) returned DT40 TDP1 no CPT 3.66µM* and DT40 TDP1 CPT 6.51µM*.

High-throughput results (PubChem BioAssay)
